In PubChem BioAssay (Tox21) one finds Potency and outcome data, which are given here for nine compounds.

A short description of experiment [1]: A CellTox Green Cytotoxicity Assay to monitor cytotoxicity in HEK293 cells - 8 hour (AID 1224884). Further: nearly all actives have a fitted effect of over 35% in size. Further: potency means the concentration at half of the fitted maximal effect. An outline of the steps: (§1)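 Seeding of HEK293 cells together with cytotoxicity dye preceded a 5 h incubation at 37 C/5% CO2. Test compounds in DMSO were then added and fluorescence monitored across 40 h.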
The nature of experiment [2]: qHTS RealTime-Glo MT Cell Viability Assay in HEK293 cells - 8 hour (AID 1224887). Further: nearly all actives have a fitted effect of over 50% in size. Further: potency means the concentration at half of the fitted maximal effect. In a few lines: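 Tox21 screen in HEK293 using RealTime-Glo MT chemistry, with cells and reagent co-dispensed. Luminescence proportional to viable cell number was captured at intervals during 40 h compound exposure at 37 C.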
(In qHTS, concentration-response curves come from the screen itself.)

Experiment [3] in a line: A CellTox Green Cytotoxicity Assay to monitor cytotoxicity in HEK293 cells - 16 hour (AID 1224888). Further: nearly all actives have a fitted effect of over 35% in size. Further: potency means the concentration at half of the fitted maximal effect. In a few lines:
as §1

The nature of experiment [4]: qHTS RealTime-Glo MT Cell Viability Assay in HepG2 cells - 0 hour (AID 1224889). Further: nearly all actives have a fitted effect of over 50% in size. An outline of the steps: (§2)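 HepG2 suspension premixed with RealTime-Glo reagents is plated at 600 cells per well and left 5 h at 37 C/5% CO2. Compounds in DMSO then go in, and bioluminescence reflecting viable cell number is recorded over 40 h.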
Experiment [5] is described as follows: A CellTox Green Cytotoxicity Assay to monitor cytotoxicity in HepG2 cells - 8 hour (AID 1224890). Further: nearly all actives have a fitted effect of over 45% in size. Further: potency means the concentration at half of the fitted maximal effect. In a few lines:
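Nonlytic assay: viable cells exclude the dye, so fluorescence scales with cell death. HepG2 at 600 cells/well, compounds added after 5 h, signal read across 40 h.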

Experiment [6] can be described thus: qHTS assay to identify small molecule antagonists of the estrogen receptor alpha (ER-alpha) signaling pathway using the BG1 cell line in the presence of 0.1 nM 17-beta-estradiol - cell viability counter screen (AID 1259241). Further: nearly all actives have a fitted effect of over 40% in size. An outline of the steps:
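Live-cell protease activity (CellTiter-Fluor fluorescence, 30 min) was read in the same wells after VM7Luc4E2 cells had been exposed to compounds with 0.1 nM 17beta-estradiol for 22 hr at 37C.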

Experiment [7] in a line: qHTS assay to identify small molecule antagonists of the androgen receptor (AR) signaling pathway using the MDA cell line in the presence of 0.5 nM R1881 - cell viability counter screen (AID 1259242). Further: nearly all actives have a fitted effect of over 45% in size. Further: potency means the concentration at half of the fitted maximal effect. An outline of the steps:
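R1881 at 0.5 nM final stimulated MDA-kb2 cells during 16 hr compound treatment at 37C. Cytotoxicity read: CellTiter-Fluor fluorescence after 30 min.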

The target of experiment [8] is Estrogen receptor (Homo sapiens) (UniProt P03372). As to the kind of experiment: qHTS assay to identify small molecule antagonists of the estrogen receptor alpha (ER-alpha) signaling pathway using the BG1 cell line in the presence of 0.1 nM 17-beta-estradiol (AID 1259244). Further: nearly all actives have a fitted effect of over 50% in size. In a few lines: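 VM7Luc4E2; 4xERE-luciferase; 0.1 nM E2 final; 22 h co-incubation, 37C; ONE-Glo luminescence after 30 min at room temperature.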

Experiment [9] in a line: qHTS assay to identify small molecule phospholipidosis (PLD) inducers (AID 1259344; active means well fitted curve in the direction sought with a large enough effect; an effect the other way counts as inactive or inconclusive). In a few lines:
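HepG2 cells on collagen I, attached 4 h at 37 C, were co-treated with compound and LipidTOX Red dye for 24 h at 37 C, then fixed with paraformaldehyde plus Hoechst 33342 and imaged by high-content microscopy for phospholipid accumulation.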

Experiment [10] is described as follows: qHTS assay to identify small molecule HDAC inhibitors (AID 1259364).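 Further: wild-type HCT-116 cells with endogenous class I/II HDAC activity; top concentration of the series differs between compounds; nearly all actives have a fitted effect of over 45% in size.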 In a few lines:
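Relative class I and II HDAC activity is taken from the luminogenic signal in HCT-116 cells, with compound exposure 2 hr and reagent development 30 min at room temperature.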

Experiment [11] in a line: qHTS assay to identify small molecule agonists of the sonic hedgehog signaling (Shh) pathway - cell viability counter screen (AID 1259366). Further: nearly all actives have a fitted effect of over 50% in size. Further: potency means the concentration at half of the fitted maximal effect. In a few lines:
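CellTiter-Fluor fluorescence read-out, 1 hr at 37C, added after 23hr compound exposure. Cells: 3T3 Gli1-Luc, an NIH/3T3 clone with stably integrated Gli1-Luc reporter, plated 4hr before compound.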

Experiment [12] is described as follows: qHTS assay to identify small molecule antagonists of the sonic hedgehog signaling (Shh) pathway - cell viability counter screen (AID 1259367). Further: nearly all actives have a fitted effect of over 55% in size. Further: potency means the concentration at half of the fitted maximal effect. In a few lines: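 NIH/3T3-derived Gli1-Luc reporter cells (2,000 per well) rested 4 hr at 37 C, then received DMSO compounds plus conditioned medium. After 23 hr of treatment, CellTiter-Fluor was added for 1 hr at 37C and fluorescence read.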

Experiment [13] can be described thus: qHTS assay to identify small molecule agonists of the sonic hedgehog signaling (Shh) pathway (AID 1259368; calls by dose curve;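 further: NIH/3T3-derived 3T3Gli1-Luc cells carrying a stable Gli1-driven firefly luciferase reporter; series mostly up to about 92 µM; nearly all actives have a fitted effect of over 15% in size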). In a few lines: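 Mouse fibroblast (NIH/3T3) reporter cells with stably integrated Gli1-Luc were treated 24 hr with compound; firefly luciferase luminescence served as the read-out.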
Experiment [14] can be described thus: qHTS assay to identify small molecule antagonists of the sonic hedgehog signaling (Shh) pathway (AID 1259369; calls by dose curve; further: nearly all actives have a fitted effect of over 45% in size; further: potency means the concentration at half of the fitted maximal effect). In a few lines: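 Conditioned medium drives Shh signalling in 3T3Gli1-Luc cells; compounds in DMSO co-applied, 24hr at 37 C, then luciferase luminescence.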
Experiment [15] has as its target Estrogen receptor beta (Homo sapiens) (UniProt Q92731). As to the kind of experiment: qHTS assay to identify small molecule agonists of the estrogen receptor beta (ER-beta) signaling pathway (AID 1259377; active means well fitted activation curve with a large enough effect in the signal ratio in the repeat runs, not every such curve was filed as active; the % refers to the signal ratio). An outline of the steps: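 Beta-lactamase reporter readout: fluorescence of LiveBLAzer B/G FRET substrate after 2 h at room temperature, following 16 h compound treatment of ER-beta-UAS-bla HEK293T cells at 37C in 2% charcoal-stripped FBS medium.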

For experiment [16] the target is unchanged. The experiment is described as follows: qHTS assay to identify small molecule antagonists of the estrogen receptor beta (ER-beta) signaling pathway (AID 1259378; active means well fitted inhibition curve with a large enough effect in the signal ratio in the repeat runs, not every such curve was filed as active; the % refers to the signal ratio). An outline of the steps: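 ER-beta-UAS-bla HEK293T (GripTite) cells in 2% charcoal-stripped FBS medium were preincubated 6 hr at 37C, dosed with compound, then stimulated with 1 nM E2 (final) for 16 hr; beta-lactamase reporter read by B/G FRET fluorescence after 2 hr substrate loading.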

A short description of experiment [17]: qHTS RealTime-Glo MT Cell Viability Assay in HepG2 cells - 16 hour (AID 1224885). Further: nearly all actives have a fitted effect of over 50% in size. Further: potency means the concentration at half of the fitted maximal effect. An outline of the steps: as §2
A short description of experiment [18]: qHTS RealTime-Glo MT Cell Viability Assay in HEK293 cells - 24 hour (AID 1224886). Further: nearly all actives have a fitted effect of over 50% in size. Further: potency means the concentration at half of the fitted maximal effect. An outline of the steps: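 Reads taken at 0, 8, 16, 24, 32 and 40 h from the same wells. HEK293 cells (600/well) carried RealTime-Glo reagents from seeding, with compound added after a 5 h settle at 37 C.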
Experiment [19] can be described thus: qHTS assay to identify small molecule HDAC inhibitors - cell viability counter screen (AID 1259365). In a few lines: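 HCT-116 (wild type), 1,500 cells/well, overnight 37C/5% CO2; compound in DMSO 2hr; CellTiter-Glo 30min RT; luminescence read.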
The target in experiment [20] is Androgen receptor (Homo sapiens) (UniProt P10275). The experiment is described as follows: qHTS assay to identify small molecule antagonists of the androgen receptor (AR) signaling pathway using the MDA cell line in the presence of 0.5 nM R1881 (AID 1259243). Further: nearly all actives have a fitted effect of over 50% in size. Further: potency means the concentration at half of the fitted maximal effect. In a few lines: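 We exposed MDA-kb2 cells to compounds under 0.5 nM R1881 stimulation for 16 hr at 37C and quantified MMTV-driven luciferase by luminescence.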

Unmarked numbers belong to inactive results. Results filed as inconclusive are left out. Active and inactive are the calls of the source. Unless noted, the call rests on the fitted dose curve; in most records, active means well fitted curve in the direction sought with a large enough effect in the repeat runs; inconclusive means weak or mixed curves; inactive means no such curve, though single readings can be large; an effect the other way counts as inactive or inconclusive.

Chain of Estrogen receptor (Homo sapiens) (P03372 whole entry, looked up): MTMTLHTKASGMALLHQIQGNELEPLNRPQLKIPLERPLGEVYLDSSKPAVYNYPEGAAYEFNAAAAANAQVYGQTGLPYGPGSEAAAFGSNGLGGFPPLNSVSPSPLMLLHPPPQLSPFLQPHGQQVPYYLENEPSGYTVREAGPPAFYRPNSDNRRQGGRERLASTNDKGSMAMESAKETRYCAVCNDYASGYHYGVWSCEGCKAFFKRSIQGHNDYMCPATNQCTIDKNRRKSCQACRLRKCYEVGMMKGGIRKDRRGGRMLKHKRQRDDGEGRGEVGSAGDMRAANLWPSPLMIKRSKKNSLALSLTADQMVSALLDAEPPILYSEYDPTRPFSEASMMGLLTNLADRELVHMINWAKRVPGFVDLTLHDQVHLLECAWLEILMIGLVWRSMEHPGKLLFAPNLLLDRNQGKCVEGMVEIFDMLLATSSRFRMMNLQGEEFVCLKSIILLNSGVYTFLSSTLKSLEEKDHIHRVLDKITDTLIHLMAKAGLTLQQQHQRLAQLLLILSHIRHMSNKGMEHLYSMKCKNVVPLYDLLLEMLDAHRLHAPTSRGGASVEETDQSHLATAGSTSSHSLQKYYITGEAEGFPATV
Chain of Estrogen receptor beta (Homo sapiens) (Q92731 whole entry, looked up): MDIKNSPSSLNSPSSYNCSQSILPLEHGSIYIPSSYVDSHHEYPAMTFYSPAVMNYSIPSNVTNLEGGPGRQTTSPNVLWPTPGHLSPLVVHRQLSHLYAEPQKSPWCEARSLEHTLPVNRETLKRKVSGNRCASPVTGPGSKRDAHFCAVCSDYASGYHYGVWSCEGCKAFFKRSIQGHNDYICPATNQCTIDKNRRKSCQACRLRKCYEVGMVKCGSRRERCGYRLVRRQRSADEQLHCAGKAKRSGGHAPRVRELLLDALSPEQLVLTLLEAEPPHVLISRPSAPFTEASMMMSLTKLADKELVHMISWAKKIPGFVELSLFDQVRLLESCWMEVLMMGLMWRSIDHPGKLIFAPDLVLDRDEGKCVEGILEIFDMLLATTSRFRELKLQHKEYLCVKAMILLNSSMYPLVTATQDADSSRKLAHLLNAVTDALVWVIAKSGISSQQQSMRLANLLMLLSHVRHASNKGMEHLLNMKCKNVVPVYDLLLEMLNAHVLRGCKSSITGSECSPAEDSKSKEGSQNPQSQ
Chain of Androgen receptor (Homo sapiens) (P10275 whole entry, looked up): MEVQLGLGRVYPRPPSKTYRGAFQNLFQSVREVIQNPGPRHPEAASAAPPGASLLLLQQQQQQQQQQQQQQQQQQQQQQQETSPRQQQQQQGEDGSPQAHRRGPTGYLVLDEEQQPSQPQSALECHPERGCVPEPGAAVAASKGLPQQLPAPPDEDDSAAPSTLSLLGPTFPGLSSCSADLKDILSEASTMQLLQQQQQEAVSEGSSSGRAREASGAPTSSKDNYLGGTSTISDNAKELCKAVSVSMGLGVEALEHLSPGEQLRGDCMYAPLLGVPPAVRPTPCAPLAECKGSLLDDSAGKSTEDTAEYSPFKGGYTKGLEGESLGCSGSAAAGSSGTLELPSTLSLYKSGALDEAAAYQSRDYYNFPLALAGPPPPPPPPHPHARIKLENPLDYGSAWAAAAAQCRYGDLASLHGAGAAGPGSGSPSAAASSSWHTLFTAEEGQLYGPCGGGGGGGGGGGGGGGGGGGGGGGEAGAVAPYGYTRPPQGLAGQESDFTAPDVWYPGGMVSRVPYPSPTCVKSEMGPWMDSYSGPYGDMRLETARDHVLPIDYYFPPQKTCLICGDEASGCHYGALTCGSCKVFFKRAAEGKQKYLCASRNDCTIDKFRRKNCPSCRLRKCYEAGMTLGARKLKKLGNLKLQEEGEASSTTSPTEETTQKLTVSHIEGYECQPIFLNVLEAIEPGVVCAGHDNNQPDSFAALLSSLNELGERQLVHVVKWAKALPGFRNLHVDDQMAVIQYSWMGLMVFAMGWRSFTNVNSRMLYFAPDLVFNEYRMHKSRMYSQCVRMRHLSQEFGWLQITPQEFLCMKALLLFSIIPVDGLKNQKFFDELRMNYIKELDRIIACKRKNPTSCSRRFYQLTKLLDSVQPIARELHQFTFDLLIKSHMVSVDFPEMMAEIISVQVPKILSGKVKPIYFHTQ

With `CN(C/C=C/c1ccccc1)Cc1cccc2ccccc12`, the Potency in experiment [1] was 19 µM (active); in [3], 19 µM (active); in experiment [5], 23.9 µM (active). Besides, the Potency entry in experiment [2], in [4], in [6], in experiment [7], in experiment [8] and in [9] was “inactive” each time. The Potency result in experiment [10], in experiment [11], in experiment [12], in experiment [13], in experiment [14] and in experiment [16] was “inactive” each time. In addition, the compound was classed as inactive in [15].
Turning to `c1ccc2occc2c1`, the Potency entry in experiment [1], in experiment [17], in experiment [18], in experiment [4], in [5] and in [6] was “inactive” each time. Also, the Potency result in experiment [7], in experiment [10], in [19], in [11], in experiment [12] and in experiment [13] was “inactive” each time.
Take `C1CCSC1`: the Potency result in experiment [1], in [17], in [3], in experiment [4], in experiment [5] and in experiment [7] was “inactive” in each case. Besides, the Potency result in experiment [8], in experiment [10], in [19], in [11], in experiment [12] and in [13] was “inactive” throughout. In addition, the Potency entry in experiment [14] is “inactive”.
Turning to `N#Cc1nc(Cl)c(Cl)c(Cl)c1Cl`, the Potency entry in experiment [1], in [4], in [5], in experiment [10] and in experiment [13] was “inactive” throughout. The Potency is 21.9 µM (active) in experiment [17]; 1.95 µM (active) in experiment [18]; 54.5 µM (active) in experiment [7]; 4.86 µM (active) in experiment [20]; 5.45 µM (active) in experiment [11]; 10.9 µM (active) in experiment [12].
`CCCCCCCCSCc1cc(C)c(O)c(CSCCCCCCCC)c1`: the Potency result in experiment [1], in experiment [17], in experiment [3], in experiment [4], in experiment [5] and in [6] was “inactive” each time. The Potency result in experiment [7], in experiment [20], in experiment [8], in experiment [10], in experiment [19] and in experiment [11] was “inactive” each time. The Potency entry in [13] is “inactive”. Further, the Potency in [2] was 9.77 µM (active).
`O=C1OC(O)C(C(Cl)Cl)=C1Cl` (stereo not drawn): the Potency result in experiment [1], in experiment [2], in experiment [3], in [4], in [5] and in experiment [7] was “inactive” in each case. Also, the Potency result in [10] and in experiment [19] was “inactive” throughout. Besides, the values for the Potency in experiment [11], in [12] and in experiment [14] were 44.6 µM (active), 25.1 µM (active) and 5 µM (active), respectively. Besides, in experiment [15], the outcome was inactive.
Regarding `C=CCc1cc(S(=O)(=O)c2ccc(O)c(CC=C)c2)ccc1O`, the Potency result in [1], in experiment [5], in experiment [6], in experiment [7], in experiment [20] and in [10] was “inactive” throughout. The Potency entry in experiment [19], in [13] and in experiment [14] was “inactive” in each case. Besides, the Potency was 27.5 µM (active) in experiment [18], 24.5 µM (active) in [2] and 24.3 µM (active) in experiment [12].
Take `CCN(CC)c1ccc(C=O)cc1`: the Potency entry in [1], in experiment [17], in experiment [4], in experiment [5], in experiment [6] and in experiment [7] was “inactive” each time. The Potency result in [10], in [19], in experiment [11], in experiment [12], in experiment [13] and in [14] was “inactive” in each case. Further, the Potency entry in experiment [16] was “inactive”. Besides, the outcome in experiment [15] was inactive.
Regarding `CCOC(=O)C1=NN(c2ccc(Cl)cc2Cl)C(C)(C(=O)OCC)C1` (stereo not drawn), the Potency entry in experiment [1], in experiment [17], in [3], in experiment [4], in experiment [5] and in experiment [6] was “inactive” in each case. Also, the Potency result in [7], in experiment [10], in experiment [19], in experiment [11], in experiment [12] and in [13] was “inactive” each time. In addition, the Potency in experiment [20] is 30.6 µM (active). Moreover, the compound was classed as inactive in [15].
